# Assay results: the supplement of paper PMC4962491
# ± gives the standard deviation of the averaged measurements. Whole data set: some 1,600 compounds, median “mitochondrial oxygen consumption rate normalised to cell number, Z score over the library” near 0.065, cut for the lowest 2% near -2.2. Many of the other results were omitted from the sample, so the lowest values are more common in it than they were.
# System: FaDu
# Assay: mitochondrial oxygen consumption rate normalised to cell number, Z score over the library; higher = higher oxygen consumption (negative = OCR reduction)
# Settings: treatment time 24 h; assay medium: 5 mM galactose, 5 mM pyruvate, 4 mM glutamine; 10 µM
# Experimental: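 Primary screen: FaDu cells were incubated 24 h with Pharmakon 1600 / TDI oncology set compounds at 2 or 10 uM. Mitochondrial-specific OCR (basal minus 2 uM antimycin A) was measured on a Seahorse XF96 in assay medium with 5 mM galactose, 5 mM pyruvate and 4 mM glutamine, then corrected for Hoechst cell number and expressed as a Z score […]. Compounds that cut cell number by >66% were excluded. Two repeats.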
row,SMILES,mitochondrial oxygen consumption rate normalised
1,CC(C)(C)CC(C)(C)c1cc(Cc2cc(C(C)(C)CC(C)(C)C)cc(-n3nc4ccccc4n3)c2O)c(O)c(-n2nc3ccccc3n2)c1,0.425 ± 0.54
2,O=C1c2ccccc2C(=O)C1c1ccccc1,-1.52 ± 0.92
3,NC[C@H]1O[C@H](O[C@H]2[C@H](O[C@@H]3O[C@H](CO)[C@@H](O)[C@H]3O)[C@@H](O)[C@H](N)C[C@@H]2N)[C@H](N)[C@@H](O)[C@@H]1O,0.994 ± 0.3
4,CCCCC(CC)COC(=O)C=Cc1ccc(OC)cc1 (stereo not given),0.103 ± 0.58
5,CCCCCCCCNC(C)C(O)c1ccc(SC(C)C)cc1 (stereo not given),-3.24 ± 0.087
6,CC(NCCc1ccc(O)cc1)C(O)c1ccc(O)cc1 (stereo not given),-0.342 ± 0.3
7,CC(COc1ccccc1)NC(C)C(O)c1ccc(O)cc1 (stereo not given),0.554 ± 0.81
8,CCCCC(CC)COC(=O)c1ccccc1O (stereo not given),0.409 ± 0.072
9,C=CCOC(Cn1ccnc1)c1ccc(Cl)cc1Cl (stereo not given),-0.834 ± 0.055
10,Clc1ccc(COC(Cn2ccnc2)c2ccc(Cl)cc2Cl)cc1 (stereo not given),-2.19 ± 0.39
11,Clc1ccc(COC(Cn2ccnc2)c2ccc(Cl)cc2Cl)c(Cl)c1 (stereo not given),-0.399 ± 0.35
12,NC(=O)[C@@H]1CCCN1C(=O)[C@H](Cc1c[nH]cn1)NC(=O)[C@@H]1CCC(=O)N1,-1.1 ± 0.47
13,CC(C)CC(N)=O,0.337 ± 0.48
14,O=C([O-])/C=C/C(=O)[O-].[Fe+2],-0.129 ± 0.31
15,CC(=O)Oc1cccc(O)c1,0.689 ± 0.62
16,CC(O)C(=O)O.N (stereo not given),0.0377 ± 0.64
17,Nc1ncn([C@H]2C[C@H](O)[C@@H](CO)O2)c(=O)n1 [Decitabine],0.0464 ± 0.58
18,Nc1ncn([C@@H]2O[C@H](CO)[C@@H](O)[C@H]2O)c(=O)n1,-2.25 ± 0.072
19,Nc1ccn([C@@H]2O[C@H](CO)[C@@H](O)[C@@H]2O)c(=O)n1 [Cytarabine;  Ara-C],1.36 ± 0.84
20,Nc1ncn([C@@H]2O[C@H](CO)[C@@H](O)[C@H]2O)c(=O)n1 [Azacitidine],0.38 ± 0.39

row,SMILES,mitochondrial oxygen consumption rate normalised
1,Nc1ccn([C@@H]2O[C@H](CO)[C@@H](O)[C@@H]2O)c(=O)n1,0.901 ± 0.043
2,Nc1nc2[nH]cnc2c(=S)[nH]1 [Thioguanine],0.0465 ± 0.27
3,Nc1nc2[nH]cnc2c(=S)[nH]1,-2.58 ± 0.18
4,S=c1[nH]cnc2nc[nH]c12,-1.7 ± 0.17
5,CN1CCN(c2cc3c(cc2F)c(=O)c(C(=O)O)cn3-c2ccc(F)cc2)CC1,-0.0696 ± 0.52
6,CCCCCCCCCCCCCCCCOP(=O)([O-])OCC[N+](C)(C)C,-1.18 ± 0.45
7,CCC(=O)NCC[C@@H]1CCc2ccc3c(c21)CCO3,-0.125 ± 0.067
8,CCN(CC)CCNC(=O)c1c(C)[nH]c(/C=C2\C(=O)Nc3ccc(F)cc32)c1C [Sunitinib Malate],-0.335 ± 0.17
9,CCCCCCCCCCOc1cc2c(O)c(C(=O)OCC)cnc2cc1OCC,-0.591 ± 0.88
10,Cc1cc2nc3ccc(N(C)C)cc3[s+]c2cc1N,-0.959 ± 0.51
11,CN(C)CCC=C1c2ccccc2COc2ccccc21,0.0965 ± 0.76
12,CC(=O)Oc1cc(C(C)C)c(OCCN(C)C)cc1C,-0.219 ± 0.18
13,O=C1CC[C@@H](C(=O)O)N1,0.186 ± 1.2
14,O=C1[C@H](CC[C@H](O)c2ccc(F)cc2)[C@@H](c2ccc(O)cc2)N1c1ccc(F)cc1,-0.13 ± 0.35
15,COc1ccc2c(c1OC)C(=O)O[C@@H]2[C@H]1c2c(cc3c(c2OC)OCO3)CCN1C,0.129 ± 0.48
16,COc1ccc2cc3[n+](cc2c1OC)CCc1cc2c(cc1-3)OCO2,-5.87 ± 0.012
17,CC[C@H]1OC(=O)[C@H](C)C(=O)[C@H](C)[C@@H](O[C@@H]2O[C@H](C)C[C@H](N(C)C)[C@H]2O)[C@](C)(OC)C[C@@H](C)C(=O)[C@H](C)[C@H]2N(CCCCn3cnc(-c4cccnc4)c3)C(=O)O[C@]12C,-0.0307 ± 0.49
18,NC(=O)NS(=O)(=O)c1ccc(N)cc1,0.826 ± 1.4
19,Cc1cc(-c2ccc(/N=N/c3ccc4c(S(=O)(=O)O)cc(S(=O)(=O)O)c(N)c4c3O)c(C)c2)ccc1/N=N/c1ccc2c(S(=O)(=O)O)cc(S(=O)(=O)O)c(N)c2c1O,1.24 ± 1
20,Cc1cc(=O)oc2cc(O)ccc12,0.758 ± 0.23
